GLA inh pH 4.5: qHTS Assay for Inhibitors of Human alpha-Galactosidase at pH 4.5; purified enzyme, 4-MU-alpha-Gal fluorescence, pH 4.5; activity change, negative = inhibition, % at 105 µM; 230,000 tested, under 10 active; AID 1467, 2008;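 further: 0% = full activity with enzyme and -100% = basal without enzyme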
ALOX12 inhib: qHTS Assay for Inhibitors of 12-hLO (12-human lipoxygenase); Polyunsaturated fatty acid lipoxygenase ALOX12 (Homo sapiens), P18054; Potency, µM (top dose mostly 57.1 µM), for the others: top-dose activity change, negative = inhibition, actives largely listed as inhibitors; purified 12-hLO, xylenol orange hydroperoxide absorbance; actives 0.12% (n = 150,000); AID 1452, 2008; further: potency means the concentration at half of the fitted maximal effect; nearly all actives have a fitted effect of over 55% in size
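150 nM 12hLO, 25 mM Hepes pH 7.0 + 0.01% Triton X-100; cpd preinc 15 min RT; 40 uM arachidonic acid, 30 min RT; Fe-XO 30 min; A573/A405 ratio as read-out.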
PNC assembly inh: High Content Assay for Compounds that inhibit the Assembly of the Perinucleolar Compartment. PC3M PTB-GFP, PNC prevalence imaging, 16 h; active compounds read low. activity change (PNC), negative = inhibition, % at 10 µM. actives 3.1% (n = 140,000);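 active means readout at or below -70, meaning at least 70% loss of cells showing the perinucleolar compartment, a nuclear body marking cancer cells; inconclusive means readout between -30 and a set limit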;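 further: plate controls were DMSO wells for no effect and camptothecin positive control wells for full effect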
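Read-out is percentage of cells bearing a perinucleolar compartment, from automated 20x imaging of fixed, Hoechst-stained PC3M PTB-GFP cells. Cells were seeded 4 h, then exposed 16 h to compound (23 nl of library stock) in duplicate plates.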
aGal spleen mod: qHTS Assay for Inhibitors and Activators of Human alpha-Galactosidase From Spleen Homogenate; Alpha-galactosidase A (Homo sapiens), P06280; human spleen homogenate, 4MU-alpha-Gal fluorescence, 40 min; Potency, µM (titrated, usually from 80 µM), for the others: at the top dose activity change, negative = inhibition, actives largely listed as inhibitors; actives 0.008% (n = 240,000); AID 2107, 2009;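 further: potency means the concentration at half of the fitted maximal effect; 0% = enzyme with vehicle and -100% = no enzyme basal signal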
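Fluorogenic readout (Ex 365/Em 440 nm) of 4-methylumbelliferone released from 1 mM 4-MU-alpha-galactoside by spleen homogenate, 40 min at 37C, pH 5.0. Data normalized to no-enzyme and enzyme controls; Hill-equation AC50 from compound titrations.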
ALDH1A1 inh: qHTS Assay for Inhibitors of Aldehyde Dehydrogenase 1 (ALDH1A1). Purified ALDH1A1, NADH fluorescence, propionaldehyde substrate. AID 1030, 2008. Potency, µM (highest dose often 75.3 µM), without a hit: top-dose activity, negative = inhibition, usual class: inhibitors. actives 7.3% (n = 220,000); active means well fitted inhibition curve with a large enough effect, not every such curve was filed as active; inconclusive means small, poorly fitted or top-dose-only effect, or another doubt; inactive means no such curve, though single readings can be large or run the other way;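 further: potency means the concentration at half of the fitted maximal effect; plate controls were no enzyme wells and a reference inhibitor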
Target sequence (P00352 whole entry, looked up): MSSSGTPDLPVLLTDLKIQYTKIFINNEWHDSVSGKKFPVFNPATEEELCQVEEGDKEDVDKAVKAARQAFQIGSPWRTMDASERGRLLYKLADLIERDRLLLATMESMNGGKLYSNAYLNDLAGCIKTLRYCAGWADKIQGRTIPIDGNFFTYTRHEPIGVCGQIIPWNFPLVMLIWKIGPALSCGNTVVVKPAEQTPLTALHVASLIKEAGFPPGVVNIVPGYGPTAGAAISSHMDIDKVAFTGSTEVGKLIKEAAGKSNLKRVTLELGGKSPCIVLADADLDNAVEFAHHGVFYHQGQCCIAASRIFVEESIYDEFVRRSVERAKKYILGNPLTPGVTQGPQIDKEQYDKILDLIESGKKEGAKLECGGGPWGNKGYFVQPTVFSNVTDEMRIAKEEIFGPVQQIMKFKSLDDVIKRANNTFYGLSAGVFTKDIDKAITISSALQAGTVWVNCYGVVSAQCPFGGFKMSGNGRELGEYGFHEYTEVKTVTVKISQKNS
HPGD inh: qHTS Assay for Inhibitors of HPGD (15-Hydroxyprostaglandin Dehydrogenase). Potency, µM, inactives show at the top dose activity change, negative = inhibition, actives largely listed as inhibitors. actives 4.3% (n = 150,000). purified HPGD, NADH fluorescence kinetic, PGE2 substrate. 15-hydroxyprostaglandin dehydrogenase [NAD(+)] (Homo sapiens), P15428; active means well fitted inhibition curve with a large enough effect, not every such curve was filed as active; inconclusive means small, poorly fitted or top-dose-only effect, or another doubt; inactive means no such curve, though single readings can be large or run the other way; further: potency means the concentration at half of the fitted maximal effect
Target sequence (P15428 whole entry, looked up): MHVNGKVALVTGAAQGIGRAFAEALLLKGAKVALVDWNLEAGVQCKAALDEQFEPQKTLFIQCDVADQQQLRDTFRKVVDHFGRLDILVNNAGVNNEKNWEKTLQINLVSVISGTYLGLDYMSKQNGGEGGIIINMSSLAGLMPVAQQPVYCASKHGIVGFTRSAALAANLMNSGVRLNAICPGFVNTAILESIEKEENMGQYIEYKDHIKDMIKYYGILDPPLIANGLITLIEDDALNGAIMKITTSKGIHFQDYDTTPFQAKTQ
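20 nM HPGD preincubated 15 min at room temperature with compound in 50 mM Tris-HCl pH 8, 0.01% Tween 20. Started with 1 mM NAD+ and 30 uM prostaglandin E2; NADH fluorescence (360/450 nm) read 5 times over 30-s intervals, last minus first.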
* hit, by the source's call; u = inconclusive; x = not tested or not shown; ! = not active in a repeat; [ ] = dose if it differs, or a comment. Rows were chosen to be rich in hits. Some 10% of all compounds tested hit in one or more screens of this group. Unless noted, the call rests on the fitted dose curve; in most records, active means well fitted curve in the direction sought with a large enough effect; inconclusive means small, poorly fitted or top-dose-only effect, or another doubt; inactive means no such curve, though single readings can be large; an effect the other way counts as inactive or inconclusive. Unless noted, on the % scale 0 is the no-effect control and ±100 the full control effect.

SMILES	GLA inh pH 4.5	ALOX12 inhib	PNC assembly inh	aGal spleen mod	ALDH1A1 inh	HPGD inh
O=C(Nc1nncs1)c1c(F)c(F)c(F)c(F)c1F	-1.3	-1.2%	u	-0.9%	17.8µM*	22.4µM*
CC[C@H](C)[C@H](NC(=O)[C@H](CCCNC(=N)N)NC(=O)[C@@H]1CCCN1C(=O)[C@H](Cc1ccccc1)NC(=O)[C@H](Cc1cnc[nH]1)NC(=O)[C@H](CCCNC(=N)N)NC(=O)[C@@H](NC(=O)[C@H](C)NC(=O)[C@H](CCC(=O)O)NC(=O)[C@H](CC(N)=O)NC(=O)[C@@H](N)CCCCN)C(C)C)C(=O)N[C@@H](Cc1c[nH]c2ccccc12)C(=O)N[C@@H](CC(C)C)C(=O)O	x	x	x	-17.0%	x	x
COc1ccccc1CNc1ncncc1-c1cccc(C#N)c1	6.1	1.9%	x	-9.4%	-0.6%	-19.7%
O=C(O)c1cccc(N2CCCC2=O)c1	0.3	-1.6%	24.8	3.9%	u	20µM*
Cc1ccc(/C=C/C(=O)NC2CCCCCCC2)o1	3.2	0.3%	30.2	7.9%	3.55µM*	3.55µM*
O=C(Cc1cccs1)NCc1ccc2c(c1)OCO2	-11.6	0.0%	u	-13.3%	8.6%	15.8µM*
Cc1cc(C(=O)C(C)Cl)c(C)n1Cc1ccco1 (stereo not given)	-2.3	x	x	-5.7%	7.08µM*	x
Cc1ccc(N=Cc2c(C)[nH]n(-c3nc4ccccc4[nH]3)c2=O)cc1	-10.3	-2.2%	-81.5*	3.4%	-4.8%	-16.0%
C[C@@H](c1ccccc1)N1C(=O)[C@@H]2[C@H]3C(=CC[C@H]2C1=O)C(=O)[C@H]1O[C@H]1[C@H]3O	x	x	x	-4.1%[17.5 µM]	-5.4%[13.5 µM]	x
CC1CCN(S(=O)(=O)c2ccc(NC(=S)NC(=O)c3ccc(Cl)cc3)cc2)CC1	0.5	4.5%	30.9	-0.6%	3.98µM*	-18.3%
CS(=O)(=O)N(CC(=O)N1CCN(c2ccc(F)cc2)CC1)c1ccc(F)c(Cl)c1	7.3	-2.2%	u	4.1%	3.1%	1.7%
CCC(CC)C(=O)Oc1c(Sc2ccccc2[N+](=O)[O-])c(C)nn1C(C)(C)C	-8.9	-1.8%	u	-9.8%	2.24µM*	-24.9%
Cc1cc(C(=O)CSc2nnc(NCc3ccccc3)s2)c(C)n1C	-15.6	-10.2%	-18.4	0.4%	-5.7%	17.8µM*
S=C(NCc1ccco1)Nc1ccc(Oc2ccc(Cl)cc2)cc1	-3.5	x	x	1.7%	u	x
Cc1noc(C)c1-c1cc(N(C)Cc2ccco2)ncn1	x	x	x	9.5%	u	x
CN(C)c1ccc(/C=C(/C(=O)c2ccc(Cl)cc2Cl)n2cncn2)cc1	-17.1	-6.4%	26.9	0.8%	1.12µM*	-20.7%
O=C(CN1CCN(CC(=O)Nc2ccccc2C(F)(F)F)CC1)Nc1ccccc1F	4.1	0.4%	u	1.0%	25.1µM*	-7.7%
Cc1ccccc1NS(=O)(=O)c1ccc(Cl)cc1	-22.1	x	x	-0.2%	u	x
CCN(CC)C(=O)c1sc(NC(=O)c2ccncc2)c(C(=O)OC)c1C	-8.5	-1.1%	u	-3.0%	14.1µM*	22.4µM*
Cc1cc(Sc2nc(N(C)C)nc(N(C)C)n2)nc(Cl)n1	9.0	x	x	1.8%	0.1%	x
COC(=O)N/N=C/c1c(C)nn(-c2cccc(Cl)c2)c1Cl	5.0	-1.7%	-94.2*	1.2%	-1.4%	-22.9%
COC(=O)c1ccccc1NC(=O)CN1C(=O)C2CCCN2c2ncc(Cl)cc21 (stereo not given)	-7.0	-0.9%	4.0	-0.2%	u	u
CCn1c(=NC(=O)CN2C(=O)CCC2=O)sc2c(C)cc(C)cc21	1.3	-3.7%	24.0	3.3%	-7.6%	14.1µM*
CS(=O)(=O)Nc1cccc(-c2cncnc2NCc2ccccc2)c1	x	x	x	3.8%	-1.5%	x
CC(C)(C)c1ccc(OCC(=O)N/N=C/c2ccsc2)cc1	-10.6	0.9%	u	-1.1%	7.5%	x
SMILES	GLA inh pH 4.5	ALOX12 inhib	PNC assembly inh	aGal spleen mod	ALDH1A1 inh	HPGD inh
CCCCC(=O)NC(=S)NNC(=O)CC	-19.2	-3.5%	-94.1*	2.6%	22.4µM*	-12.3%
CCNc1ncc2nc(-c3ccc(F)cc3)c(=O)n(C[C@H]3CCCO3)c2n1	x	x	x	27.1%	u	x
CCOC(=O)c1c(C)[nH]c(C(=O)/C(C#N)=C/c2ccc(OCC)cc2)c1C	11.2	-4.1%	u	10.7%	3.16µM*	-16.3%
CN1C(=O)CC(N2CCC(c3nc4ccccc4[nH]3)CC2)C1=O (stereo not given)	-8.9	-3.9%	-23.8	-3.0%	6.1%	-3.6%
CC(=O)Nc1ccc(S(=O)(=O)N(C)c2ccc(O)cc2)cc1	3.7	0.8%	-4.6	16.0%	u	-23.2%
CCCCCCn1c(SCCOC)nc2c1c(=O)[nH]c(=O)n2C	6.7	x	x	-2.7%	x	x
COc1ccc2nc(NS(=O)(=O)c3ccc(NC(C)=O)cc3)sc2c1	-10.3	-3.4%	0.3	-4.7%	-7.9%	28.2µM*
CN1C(C(=O)NCc2cccc(Br)c2)CC2Cn3c(nc4cc5ccccc5cc43)C21 (stereo not given)	0.2	x	x	3.6%	x	x
Cc1nn(-c2ccccc2)c(Cl)c1/C=C(\C#N)C(=O)NC(C)C	9.6	-4.2%	-25.3	-0.7%	14.1µM*	-25.8%
CC(C)CC(=O)/C(=C\c1ccc(Cl)cc1Cl)n1cncn1	-6.1	-5.0%	72.2	-19.3%	22.4µM*	u
O=C(O)CC1S/C(=N/N=C/c2ccc(-c3ccc(Cl)cc3[N+](=O)[O-])o2)NC1=O (stereo not given)	-8.9	u	-28.2	3.9%	22.4µM*	8.91µM*
CCCOc1ccc(N)cc1N	4.6	-10.3%	-127.5*	6.7%	5.62µM*	-14.1%
CNC1C(O)C(O)C(CO)O[C@H]1OC1C(O[C@@H]2C(O)C(O)[C@@H](N=C(N)N)C(O)C2N=C(N)N)OC(C)[C@]1(O)C=O (stereo not given in full)	-3.5	-4.6%	x	1.0%	4.6%	-6.9%
O=C(COC(=O)c1ccc(O)cc1)NCc1ccc2c(c1)OCO2	-15.4	x	x	5.3%	-4.3%	x
COCCCn1c(SCc2cc(=O)[nH]c3ccccc23)nnc1-c1ccco1	-2.3	-11.8%	6.9	4.5%	u	5.2%
O=C(Nc1nc2c(s1)CCc1ccccc1-2)c1cccs1	-0.7	-16.9%	-19.0	-5.5%	-2.7%	-13.4%
COc1ccccc1NC(=O)c1cc2ccccc2o/c1=N\O	3.2	-12.4%	2.9	-0.6%	u	22.4µM*
COc1ccc2c(c1)[n+]([O-])c(/C(C)=N/NC(N)=S)c(C)[n+]2[O-]	x	3.4%[11.4 µM]	x	x	x	x
